# Rows were chosen to be rich in hits. Some 2.9% of all compounds tested hit in one or more screens of this group.
# PLC-beta3 inh = human PLC-beta3 inhibitors, primary screen, biochemical, fluorescence; 1-phosphatidylinositol 4,5-bisphosphate phosphodiesterase beta-3 (Homo sapiens), Q01970; Purified PLC-beta3, fluorogenic substrate; inhibition, % at 12.2 µM; 370,000 tested, 0.18% active; AID 720704, 2013; in the data active means inhibition above about 11%;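 further: 0% = median of compound wells on plate and 100% = full blocker control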
# Target sequence (Q01970 whole entry, looked up): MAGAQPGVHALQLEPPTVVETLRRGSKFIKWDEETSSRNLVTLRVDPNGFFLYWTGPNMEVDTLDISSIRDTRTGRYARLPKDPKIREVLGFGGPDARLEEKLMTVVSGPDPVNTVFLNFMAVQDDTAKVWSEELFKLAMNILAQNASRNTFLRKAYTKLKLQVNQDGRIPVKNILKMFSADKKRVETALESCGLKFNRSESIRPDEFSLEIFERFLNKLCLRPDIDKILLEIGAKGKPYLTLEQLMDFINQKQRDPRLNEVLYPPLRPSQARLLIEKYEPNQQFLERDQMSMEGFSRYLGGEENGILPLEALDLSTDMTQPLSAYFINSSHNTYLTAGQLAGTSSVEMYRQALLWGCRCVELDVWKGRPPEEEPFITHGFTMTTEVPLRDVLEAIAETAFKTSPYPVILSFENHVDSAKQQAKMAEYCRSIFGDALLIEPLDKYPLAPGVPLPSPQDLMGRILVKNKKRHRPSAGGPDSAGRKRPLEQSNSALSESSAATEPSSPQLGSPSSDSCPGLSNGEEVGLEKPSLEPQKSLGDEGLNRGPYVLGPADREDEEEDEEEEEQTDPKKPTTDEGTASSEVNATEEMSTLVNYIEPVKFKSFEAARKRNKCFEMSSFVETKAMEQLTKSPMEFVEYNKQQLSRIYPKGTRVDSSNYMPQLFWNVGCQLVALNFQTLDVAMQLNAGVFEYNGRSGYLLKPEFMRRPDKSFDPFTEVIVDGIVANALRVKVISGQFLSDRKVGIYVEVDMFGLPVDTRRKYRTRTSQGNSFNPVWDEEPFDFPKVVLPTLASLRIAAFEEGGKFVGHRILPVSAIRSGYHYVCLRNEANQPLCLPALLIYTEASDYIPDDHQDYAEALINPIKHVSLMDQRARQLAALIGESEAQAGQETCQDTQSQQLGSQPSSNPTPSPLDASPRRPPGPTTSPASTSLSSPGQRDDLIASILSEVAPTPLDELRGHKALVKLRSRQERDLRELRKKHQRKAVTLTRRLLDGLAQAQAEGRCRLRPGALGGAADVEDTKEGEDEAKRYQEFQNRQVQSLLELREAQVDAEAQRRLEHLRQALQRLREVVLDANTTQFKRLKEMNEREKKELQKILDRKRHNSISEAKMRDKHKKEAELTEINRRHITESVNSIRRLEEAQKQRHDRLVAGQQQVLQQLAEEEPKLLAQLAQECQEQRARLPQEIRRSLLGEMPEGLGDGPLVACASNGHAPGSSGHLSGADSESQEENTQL
# ADAM17 inh = ADAM17 inhibitors, primary screen, biochemical, QFRET | inhibition, % at 6.95 µM | Disintegrin and metalloproteinase domain-containing protein 17 (Homo sapiens), P78536 | recombinant ADAM17, EDANS/DABCYL FRET peptide cleavage | AID 720648, 2013 | 370,000 tested, 0.83% active;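 active means inhibition above the mean of compounds lying between control limits plus 3 SD, set per campaign, cut at about 8.5% in these data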;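 further: 0% = DMSO-only wells as the low control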
# proKLK7 act = proKLK7 zymogen activators, primary screen, biochemical, fluorescence intensity; 370,000 tested, 0.9% active; purified proKLK7, EDANS-DABCYL substrate fluorescence; 100% is mature enzyme control, 0% vehicle; activation, % at 7 µM;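 active means activation above the mean of all tested compounds plus 3 SD, computed per campaign excluding outliers beyond control limits, cut at about 13% in these data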
# ADAM10 inh = human ADAM10 inhibitors, primary screen, biochemical, QFRET, HTS. recombinant ADAM10, EDANS/DABCYL FRET peptide cleavage, 3 h. inhibition, % at 7 µM. 370,000 tested, 0.62% active. AID 720582, 2013;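 active means inhibition above a per-campaign cutoff equal to the mean of compounds falling between control-based bounds plus 3 SD, cut at about 20% in these data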;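 further: 0% = DMSO wells while the 100% control is not disclosed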
# PLCg1 inh = PLC-gamma1 enzyme inhibitors, primary screen, biochemical, fluorescence, purified enzyme; 1-phosphatidylinositol 4,5-bisphosphate phosphodiesterase gamma-1 (Homo sapiens), P19174; fluorogenic substrate; inhibition, % at 12.2 µM; 370,000 tested, 0.84% active; AID 720700, 2013; in the data active means inhibition above about 9.5%
# ADAM10 confirm = human ADAM10 inhibitors, confirmation, biochemical, QFRET, triplicate | shares compounds with ADAM10 inh | ADAM10 QFRET peptide cleavage, EDANS fluorescence | inhibition, % at 6.95 µM | 2,100 tested, 1% active | AID 743208, 2013;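 active means inhibition above about 20% chosen separately for each screening run, limit read from the data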;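 further: 0% = DMSO wells and 100% = marimastat wells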
# ADAM17 counter = ADAM17 inhibitors, counter-screen for ADAM10 exosite inhibitor project, biochemical, QFRET, high throughput. ADAM17 QFRET peptide cleavage, EDANS fluorescence. AID 743214, 2013. inhibition, % at 6.95 µM. shares compounds with ADAM10 inh. 2,100 tested, 0.5% active;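 active means mean triplicate inhibition above the solvent-only control wells' mean plus 3 SD, cut at about 12% in these data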;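 further: 0% = DMSO wells and 100% = marimastat wells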
# ADAM10 ctr = ADAM10 inhibitors, counter-screen for ADAM17 exosite inhibitor project, biochemical, FRET, human ADAM10; shares compounds with ADAM17 inh; recombinant ADAM10, EDANS/DABCYL FRET peptide cleavage, 3 h; inhibition, % at 6.95 µM; 2,900 tested, 47% active; AID 743256, 2014;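 active means mean inhibition over the triplicate runs exceeds the activity threshold set in the earlier primary screen, cut at about 20% in these data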;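 further: 0% = DMSO wells and 100% = marimastat wells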
# ADAM17 confirm = ADAM17 inhibitors, hit retest, confirmation, biochemical, QFRET peptide cleavage. 2,900 tested, 65% active. recombinant ADAM17, EDANS/DABCYL QFRET peptide cleavage. shares compounds with ADAM17 inh. inhibition, % at 6.95 µM;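 active means mean inhibition across replicates above the hit cutoff set in the primary screen, cut at about 8.5% in these data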;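 further: 0% = DMSO wells and 100% = marimastat wells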
# * hit, by the source's call; . = no result shown.
SMILES,PLC-beta3 inh,ADAM17 inh,proKLK7 act,ADAM10 inh,PLCg1 inh,ADAM10 confirm,ADAM17 counter,ADAM10 ctr,ADAM17 confirm
CCOC(=O)CN1C(=O)c2ccccc2C1=O,2,-6,0,3,0,.,.,.,.
Cc1ccc(S(=O)(=O)Nc2ccc(C(OC(=O)c3ccccc3[N+](=O)[O-])(C(F)(F)F)C(F)(F)F)cc2)cc1,8,10*,0,22*,3,4,2,47*,27*
CCCCC[C@H](C)N1C[C@@H](COCc2ccccc2)Oc2cc(N3CC[C@@H](O)C3)ccc2S1(=O)=O,-7,7,0,7,-3,.,.,.,.
O=C(/C=C/C=C/c1ccccc1)CC1(O)C(=O)N(CCc2ccccc2)c2ccccc21 (stereo not given),0,9.3*,1,21*,9,5,3,36*,19*
Cc1cc(=O)oc2cc(OCC(=O)c3ccccc3)ccc12,-15,-18,1,-49,-4,.,.,.,.
Cc1[nH]c2ccccc2c1C(=O)COC(=O)c1c(-c2c(F)cccc2Cl)noc1C,-4,13*,0,26*,-1,5,2,32*,17*
CCOC(=O)C1=CN(Cc2cccc(F)c2)S(=O)(=O)NC1c1ccc(Br)cc1F (stereo not given),1,9.6*,0,21*,4,3,1,24*,15*
Cc1ccc(C)c(Cn2nnc3c(=O)[nH]c(C4CCN(S(=O)(=O)c5ccc(S(=O)(=O)NC6CC6)cc5)CC4)nc32)c1,-2,11*,0,25*,7,5,2,39*,21*
O=S(=O)(NCCOCC(F)(F)C(F)F)c1ccc2oc3ccccc3c2c1,2,9.5*,0,29*,5,1,0,32*,21*
O=C(Nc1cccc2ccccc12)N1CCN(Cc2ccccc2)CC1,-97,-60,-11,-163,-80,.,.,.,.
CC(OC(=O)c1cccc(S(=O)(=O)Nc2cccc(C(F)(F)F)c2)c1)C(=O)Nc1ccc2c(c1)OCCO2 (stereo not given),2,9.2*,2,28*,0,5,1,28*,14*
COC(=O)[C@]12C[C@H](CC(=O)NCc3cccc(C(F)(F)F)c3)C(=O)N(Cc3ccco3)C1=C[C@H](C1CCCC1)O[C@@H]2C,0,9.0*,1,21*,2,7,1,17,8.9*
CCOP(=O)(OCC)c1nc(-c2ccccc2Cl)oc1N1CCOCC1,-3,-8,0,-24,-4,.,.,.,.
Cc1nnc(SCC(=O)N2CC(=O)Nc3ccccc32)s1,-1,0,0,-5,0,.,.,.,.
CSc1ccc(/C=N/NC(=O)CNc2ccc3ccccc3c2)cc1,-31,6,0,-13,-19,.,.,.,.
CCCCN(C(=O)c1ccc(OC)c([N+](=O)[O-])c1)c1c(N)n(CCC)c(=O)[nH]c1=O,-6,-5,0,1,-1,.,.,.,.
CCCCOCCCNC(=O)C[C@@H]1C[C@@]2(C(=O)OC)CC(C)(C)CC=C2N(Cc2cccc3ccccc23)C1=O,0,13*,0,22*,6,8,2,27*,16*
CC(C)COC(=O)NCCOC(=O)Nc1cccc(Cl)c1,1,4,1,5,2,.,.,.,.
O=C(c1ccc(C(F)(F)F)cc1)N1CCC(=O)N(C(COCc2ccc(Cl)cc2)Cc2ccccc2)CC1 (stereo not given),4,9.9*,1,20*,0,4,2,14,8.7*
CC(C)CC1C(=O)N(Cc2cn(CCC3OCCO3)nn2)CCS(=O)(=O)N1Cc1ccc(-c2ccc(F)cc2)cc1 (stereo not given),1,11*,0,25*,1,7,3,31*,17*
CSc1ncccc1C(=O)OCC(=O)c1ccc(S(=O)(=O)N2CCCCC2)cc1,5,3,0,14,0,.,.,.,.
O=C(Nc1cccc(Cl)c1)OCCOCCOC(=O)Nc1cccc(Cl)c1,0,9.8*,1,21*,5,4,2,20,13*
CCCC(C)NC(=O)CN(Cc1ccco1)S(=O)(=O)c1ccccc1 (stereo not given),-3,1,0,-3,0,.,.,.,.
O=C(NCCN1CCOCC1)c1c(O)nc2ccccn2c1=O,-65,-20,0,-56,-40,.,.,.,.
Cc1ccc(-c2csc(N3CCC(NS(=O)(=O)c4ccc5c(c4)OCCO5)CC3)n2)cc1,-2,13*,-1,24*,7,10,3,20*,15*
SMILES,PLC-beta3 inh,ADAM17 inh,proKLK7 act,ADAM10 inh,PLCg1 inh,ADAM10 confirm,ADAM17 counter,ADAM10 ctr,ADAM17 confirm
COc1ccc(N(CC(=O)NC2CCCCC2)S(=O)(=O)c2cccnc2)cc1,1,1,-1,-11,0,.,.,.,.
CCOC(=O)c1ccc(S(=O)(=O)NCC(c2ccc(N(C)C)cc2)c2c[nH]c3ccccc23)cc1 (stereo not given),-5,12*,-1,26*,-2,9,3,36*,23*
C[C@@H]1CN([C@@H](C)CO)C(=O)Cc2cc(NC(=O)Nc3ccc(C(F)(F)F)cc3)ccc2O[C@@H]1CN(C)S(=O)(=O)c1ccc(Cl)cc1,5,15*,0,35*,2,9,3,51*,27*
Cc1ccc(NC(=O)C2CCN(S(=O)(=O)c3ccc4c(c3)NC(=O)C(C)S4)CC2)cc1Cl (stereo not given),-4,9.4*,0,24*,2,6,3,47*,24*
COc1ccc(S(=O)(=O)NC(C)C(=O)Nc2ccccc2C(F)(F)F)cc1 (stereo not given),-9,-4,0,0,-1,.,.,.,.
O=C(c1ccc(Cl)c(Cl)c1)N1CCC(=O)N(C(COCc2ccc(Cl)cc2)Cc2ccccc2)CC1 (stereo not given),5,9.5*,-1,20*,12*,10,3,34*,16*
